ssDAF-12 act = activators of S. stercoralis DAF-12 nuclear receptor; HEK293 ssDAF-12/GRIP1 lit1-tk-luc reporter, luminescence; % of 3 µM dafachronic acid response; activation, % at 6.8 µM; 370,000 tested, 1% active; AID 652126;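 active means activation above the mean over all tested compounds plus 3 SD, cut at about 0.9% in these data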
DAX1 inh-1 = DAX1 (NR0B1) inhibition, primary screen; HEK293T StAR-luciferase reporter, SF-1/DAX-1 repression relief; inhibition, % at 6.8 µM; 370,000 tested, 1.1% active; AID 652010;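 active means inhibition above the mean over all tested compounds plus 3 SD, cut at about 3.6% in these data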;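 further: higher inhibition means more luminescence from relief of DAX-1 repression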
SMARCA2 activ = increases SMARCA2 function in MMTV reporter cells | 370,000 tested, 1% active | AID 652017 | MG213 cells, MMTV-luciferase reporter, dexamethasone, overnight | activation, % at 9.1 µM; in the data active means activation above about 7.8%
hgDAF12 agonist = activates the H. glycines DAF-12 receptor ligand-binding domain. HEK293 GAL4-hgDAF12 UAS-luciferase reporter, agonist luminescence; normalized to butyrate control. activation, % at 6.8 µM. 370,000 tested, 1.8% active;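 active means activation above a cutoff set at the mean of all screened compounds plus 3 SD, cut at about 10% in these data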
DAX1 inh-2 = NR0B1 (DAX1) inhibition. HEK293 Gal4-DAX1 luciferase reporter, luminescence. inhibition, % at 6.75 µM. 340,000 tested, 0.99% active;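 active means inhibition above the mean over all tested compounds plus 3 SD, cut at about 4.2% in these data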;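 further: inhibition shows as a rise in luminescence from relieved DAX1 repression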
Target sequence (P51843 207-470 limits assumed): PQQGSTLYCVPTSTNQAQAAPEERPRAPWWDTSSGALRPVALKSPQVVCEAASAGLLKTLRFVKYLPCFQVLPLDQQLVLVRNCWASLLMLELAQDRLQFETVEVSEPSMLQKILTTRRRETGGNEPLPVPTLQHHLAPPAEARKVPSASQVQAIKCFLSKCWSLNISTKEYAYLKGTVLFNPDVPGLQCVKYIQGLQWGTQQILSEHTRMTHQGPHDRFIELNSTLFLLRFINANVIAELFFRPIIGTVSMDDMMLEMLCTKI
hcDAF12 agonist = H. contortus DAF-12 activation, primary screen; HEK293 hcDAF-12 lit1-tk-luc reporter, luminescence; 0% DMSO, 100% Δ7-dafachronic acid; activation, % at 6.8 µM; 370,000 tested, 1.4% active;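 active means activation above the mean of all tested compounds plus 3 SD, cut at about 5.5% in these data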
SMARCA2 conf = confirmation of SMARCA2 (BRM) function activators. 3,500 tested, 30% active. shares compounds with SMARCA2 activ. AID 652260. activation, % at 9.1 µM. MG213 cells, MMTV-luciferase with dexamethasone, luminescence, overnight; MG213 cells expressing E1A, Rb sequestered; DMSO wells 0%, reference activator 100%;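 active means activation above its plate's cutoff, the mean activation of tested wells plus 3 SD, cut at about 7.9% in these data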
VP16 Luc act = activates GAL4-VP16 luciferase, flagging SMARCA2 activator hits. 3,500 tested, 41% active. HEK293 GAL4-VP16 pG5luc reporter, luciferase luminescence; scaled: DMSO wells 0%, SAHA wells 100%. shares compounds with SMARCA2 activ. AID 686939. activation, % at 9.1 µM;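 active means activation above the solvent-only control well mean plus 3 SD, averaged across control plates, cut at about 5.2% in these data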
Each line names hits and unclear results; the compound was inactive in the other large screens (follow-up assays come after a bar, where shown); ! = not active in a repeat. Sampled rows, rich in hits. Any-hit rate of the full collection: about 4.8%.

CCCCCCCCNC(=O)c1cccnc1SCC(=O)Nc1ccc(OC)cc1OC	none
O=C(NCc1cccc(Cl)c1)c1ccc2c(c1)OCCO2	none
COc1ccc(C=C2OC(=O)C(C(C)=O)=C2O)cc1	none
CCC(C)(C)C1CCC(=NNC(=S)Nc2ccccc2)CC1 (configuration not stated)	SMARCA2 activ 8.9 | SMARCA2 conf inactive | VP16 Luc act inactive
O=C(COc1ccccc1)NCC1(N2CCCCC2)CCCCC1	SMARCA2 activ 9.6 | SMARCA2 conf inactive | VP16 Luc act inactive
O=S(=O)(NCc1ccc2c(c1)OCO2)c1ccc(F)c(F)c1	none
c1ccn2c(c1)nc1c2nc2ccccn21	ssDAF-12 act 1.1, SMARCA2 activ 12.5, hgDAF12 agonist 13.1 | SMARCA2 conf inactive | VP16 Luc act inactive
Cc1ccnn1CC(=O)N/N=C/c1cn[nH]c1-c1ccccc1	none
CC1(C(=O)NS(=O)(=O)c2ccccc2C(F)(F)F)CCN1C(=O)CCc1cccs1 (configuration not stated)	SMARCA2 activ 8.7 (no result: DAX1 inh-2) | SMARCA2 conf inactive | VP16 Luc act inactive
Cc1cc(C)cc(C(=O)Nc2cccnc2Cl)c1	none
CC1CCCCC12NC(=O)N(CC(=O)Nc1ccc(Cl)c(S(=O)(=O)N3CCOCC3)c1)C2=O (configuration not stated)	none
O=C1c2ccccc2NC(c2ccccc2)N1CCCN1CCOCC1 (configuration not stated)	none
Cc1oncc1C(=O)Nc1ccc2ccccc2c1	DAX1 inh-1 3.8, SMARCA2 activ 9.1 | SMARCA2 conf 9.3 | VP16 Luc act inactive
C=C(c1ccc(OC)cc1)c1ccc(OC)cc1	SMARCA2 activ 9.3 | SMARCA2 conf inactive | VP16 Luc act inactive
O=C(Nc1ccc(Br)cn1)c1cccc2ccccc12	none
O=C(c1cc(COc2c(F)cccc2F)on1)N1C[C@H]2CC[C@H]1C2	SMARCA2 activ 10.0, hgDAF12 agonist 11 | SMARCA2 conf 11 | VP16 Luc act 11
O=C(CN1CCN(c2ncc(C(F)(F)F)cc2Cl)CC1)NCCNc1ncc(C(F)(F)F)cc1Cl	none
CC(=O)Nc1ccc2c(=O)n(-c3ccccc3)sc2c1	SMARCA2 activ 9.8 | SMARCA2 conf inactive | VP16 Luc act inactive
COc1cc(/C=N/NC(=S)NC2CC3CCC2C3)ccc1O (configuration not stated)	SMARCA2 activ 9.4 | SMARCA2 conf inactive | VP16 Luc act inactive
COc1ccc(-c2cc(C#N)nc(Cl)n2)cc1	SMARCA2 activ 21 | SMARCA2 conf 41 | VP16 Luc act inactive
c1ccc(CSCc2cn3ccccc3n2)cc1	SMARCA2 activ 8.8, hgDAF12 agonist 13 | SMARCA2 conf inactive | VP16 Luc act 7.5
CC(C)CC(=O)Nc1ccc(-c2nc3ccccc3c(=O)o2)cc1	none
O=C(O)c1ccc(COc2ccc3ccccc3c2)o1	SMARCA2 activ 8.6, hgDAF12 agonist 10 | SMARCA2 conf inactive | VP16 Luc act 8.7
C[C@@H]1OC(C2CCCCC2)N(C)[C@H]2C[C@H]3c4cc(N5CCOCC5)ccc4CCN3C[C@@H]12 (some centres not stated)	none (no result: DAX1 inh-2)
Cc1cc(NC(=S)Nc2ccc(C)c(Cl)c2)n[nH]1	SMARCA2 activ 8.3 | SMARCA2 conf 10 | VP16 Luc act 6.9
O=C(/C=C/c1ccc(Cl)cc1Cl)N1CCc2ccccc21	SMARCA2 activ 8.7, hgDAF12 agonist 13 | SMARCA2 conf 8.3 | VP16 Luc act 8.6
CC(=O)Nc1ccc(NC(=O)c2ccc(-c3c(C)noc3C)c3ccoc23)cc1	SMARCA2 activ 8.6 (no result: DAX1 inh-2) | SMARCA2 conf inactive | VP16 Luc act 10.2
c1csc(CNc2nc(NCC3CCCCC3)c3sccc3n2)c1	none (no result: DAX1 inh-2)
COc1cc(/C=C/C(=O)NC(=O)c2ccccc2O)ccc1O	none
COc1ccc(S(=O)(=O)N2CCC(C(=O)N3CCc4ccccc4C3)CC2)cc1	none
COc1nc(C)ccc1-c1noc(-c2cccnc2)n1	SMARCA2 activ 11 | SMARCA2 conf inactive | VP16 Luc act 7.1
COC(=O)c1cc(-c2cccc(C#N)c2)c(=O)n2c1CCC2	none (no result: DAX1 inh-2)
O=C1NC(c2ccccc2Cl)=N/C1=C/c1ccco1	SMARCA2 activ 18.4 | SMARCA2 conf 9.7 | VP16 Luc act 8.1
CCCCCCCCO	none
Cc1c(C(=O)NCC2CCCO2)oc2ccc(S(=O)(=O)N3CCCC3)cc12 (configuration not stated)	none
N#CC1=C(N)Oc2n[nH]c(-c3cccnc3)c2C1c1ccc([N+](=O)[O-])o1 (configuration not stated)	SMARCA2 activ 10.2 | SMARCA2 conf inactive | VP16 Luc act inactive
Cc1ccc(C(=O)NC2CCN(S(=O)(=O)c3ccccc3F)CC2)cc1	none
O=C(NCc1ccccc1)c1cc(=O)[nH]c2ccccc12	none
O=C(CSc1nnc(NC(=O)Cc2ccccc2)s1)NCc1ccco1	none
CC1(C)OC(=O)C2=C(C[C@@H](CCC(F)(F)F)O[C@H]2c2ccc(F)cc2)O1	SMARCA2 activ 8.2 (no result: DAX1 inh-2) | SMARCA2 conf inactive | VP16 Luc act inactive
CCOc1ccc(NC(=O)NN2C(C)CCCC2C)cc1 (configuration not stated)	SMARCA2 activ 15 | SMARCA2 conf inactive | VP16 Luc act inactive
Cc1c(C(=O)N/N=C/c2ccoc2)cccc1[N+](=O)[O-]	none
COc1cccc2c1OCC(C(=O)OCc1cccnc1)=C2	none
Cc1cc2cc3c(cc2nc1SCC(=O)N1CCOCC1)OCO3	SMARCA2 activ 8.4 | SMARCA2 conf inactive | VP16 Luc act inactive
CC1(C)COC(c2cc3c(cc2Br)OCO3)OC1	SMARCA2 activ 8.1 | SMARCA2 conf inactive | VP16 Luc act inactive
CC(C)(C)OC(=O)COc1ccc(/C=N/NC(=O)CN2CCCCC2)cc1	SMARCA2 activ 14.0, hgDAF12 agonist 12.7 | SMARCA2 conf inactive | VP16 Luc act 5.3
CCOC(=O)c1cnn(-c2cccc(Cl)c2)c1N	SMARCA2 activ 9.4 | SMARCA2 conf inactive | VP16 Luc act inactive

Assay outcomes: PubChem, The Scripps Research Institute Molecular Screening Center
